Laboratory results taken from ChEMBL document CHEMBL4513216, “Probing the Open Global Health Chemical Diversity Library for Multistage-Active Starting Points for Next-Generation Antimalarials” (ACS Infect Dis, 2020).
The whole screen tested about 69,000 compounds, of which about 8,600 (12%) showed an effect of 50% or more. Only a selection was taken, and strong results are over-represented in it overall.

These compounds were tested on Plasmodium berghei (assay: Screen against P. berghei liver stage (PbLuc), transformed with Luciferase, at 10uM). Settings: tested at 10 uM.
Assay type: functional, HepG2

SMILES | INHIBITION
Cc1cc(C)n(CC2CN(CC(=O)NC3CCOCC3)CCO2)n1 (configuration not stated) | 36.1%
Cc1cccc(-c2nc(N)nc3c2CN(C(=O)c2cc(C)n[nH]2)C3C)c1 (configuration not stated) | 58.9%
COC(=O)c1cc(C)nc(N2CCN(Cc3ccn(C(C)C)c3)CC2)n1 | 24.2%
CCOc1ccc(CN(C)C(=O)c2nc(N3CCCC3)ncc2Cl)cc1 | 24.8%
Cc1cc(NC2CCc3nc(C)nn3C2)n2ncnc2n1 (configuration not stated) | -12.5%
O=C(CCc1ccsc1)Nc1ccnn1C1CCS(=O)(=O)C1 (configuration not stated) | 54.3%
COCCN1C[C@@H](C)[C@@]2(COCCN(C(=O)c3cnc(C)cn3)C2)C1 | 8.57%
O=c1[nH]c2cn(-c3cccc(F)c3)c(=O)n2[nH]1 | 48%
CC(C)Cc1noc(CN2CCN(CCO)CC2)n1 | 48.9%
CC(C)(C)c1nnc2n1C(C(=O)N1CCN(c3ncccn3)CC1)CC2 (configuration not stated) | 14.3%
CC(NC(=O)N1CCC(CC(N)=O)CC1)c1csc2ccccc12 (configuration not stated) | 27.7%
O=C(Cc1ccsc1)N1CCCC(c2n[nH]c3ncccc23)C1 (configuration not stated) | 67.7%
c1cnc(-c2nc(CN3CCC(c4ccn[nH]4)CC3)cs2)nc1 | 12.8%
CC(C)C(=O)N1CCC12CCCN(C(=O)c1ccccc1)C2 (configuration not stated) | 36.2%
CSc1ccc(NCc2csc(C)n2)cc1F | -35%
Cc1nn(-c2ccc(C(=O)O)cc2)c2c1C(C(F)(F)F)SCC(=O)N2 (configuration not stated) | -14.3%
C[C@@H]1CN(CCC(=O)NCc2ccccc2Cl)CC[C@@]1(O)C1CCC1 | 41.4%
O=C1CCC[C@]2(CN(S(=O)(=O)C3CCCCC3)C[C@H]2c2cccnc2)N1 | -11.4%
Cc1cccc(CN2CCc3nnc(CN4CCCCC4)n3CC2)n1 | -89.8%
Cn1ccnc1CN1CCCC(Cc2ccnc3ccncc23)CC1 (configuration not stated) | 29.3%
CNC(=O)[C@@H]1C[C@H]2CN(C(=O)c3ccco3)C[C@H]2N1C | 7.84%
CC(=O)NCc1nn(C)c2c1CN(Cc1ccsc1)C2 | 69.7%
COc1ccc(NCc2c[nH]nc2-c2cccnc2)cc1 | 56.8%

SMILES | INHIBITION
CCc1nnsc1C(=O)NC1CCN(CCOc2ccc(Br)cc2)CC1 | 80%
Cn1c(NCC(O)c2ccccc2F)c(C#N)c(=O)n(C)c1=O (configuration not stated) | -5.25%
COc1cc(C(=O)N2CCCC(CNS(C)(=O)=O)C2)ccc1C (configuration not stated) | 7.12%
CC(C)c1nc(C2CCCN(C(=O)CCc3cscn3)C2)no1 (configuration not stated) | -43.5%
Cc1ccc(CN2CCC3(CC2)COCCN3S(C)(=O)=O)o1 | 11.6%
CN(C)c1cccc(C(=O)NCC2(O)CCOCC2)c1 | 58.3%
Cc1ccc(CN2CC[C@H]3C[C@H](c4nc(C5CC5)cs4)O[C@@H]3C2)o1 | 21.3%
COc1ccc(COCC(=O)N2CCC(c3nncn3C)CC2)cc1 | 39.2%
NC(=O)CC1CCCN(c2cncc(SCc3ccccc3)n2)C1 (configuration not stated) | -13.7%
CCC(NC1CCN(C(=O)c2ccccc2)CC1)c1cccs1 (configuration not stated) | 7.22%
Cc1cc(C(=O)N2C[C@H](c3ccccc3)[C@@H](N)C2)c2ccc(F)cc2n1 | 13%
Cc1ccc(OCC(=O)Nc2cc(C(=O)O)cc(S(C)(=O)=O)c2)cc1C | 45.6%
CC(=O)Nc1nc(C(=O)NC(C)c2ccc(F)c(F)c2)cs1 (configuration not stated) | -31.8%
O=C(CC1CC2(CCNCC2)c2ccccc21)NCC1CC1 (configuration not stated) | 57.5%
CCCc1n[nH]c(C2CN(Cc3nnc(C4CC4)o3)CCO2)n1 (configuration not stated) | 52%
CC1CCCN(c2nccn3c(=O)[nH]nc23)C1 (configuration not stated) | 17.6%
CCc1cc(NC(=O)C2CCCN(C(=O)NCC(C)C)C2)[nH]n1 (configuration not stated) | 19.3%
CC1CN(Cc2ccccn2)CCN1c1ccc2nncn2n1 (configuration not stated) | 31.9%
O=C(NCc1cccnc1-n1cncn1)c1ccncc1 | 51.2%
CCC(=O)N1CCN(CCn2cccn2)c2ncccc2C1 | 43%
Cn1c(CN2CCOCC2)cc(=O)c(O)c1CN1CCCC1 | 6.12%
NC(=O)C1CCN(C(=O)NC(Cc2ccccc2)C(F)(F)F)CC1 (configuration not stated) | -82.2%
CNCC(=O)N1CCCC(c2ccnc(Nc3cnccn3)n2)C1 (configuration not stated) | 15.9%

SMILES | INHIBITION
O=C(CSc1nncs1)N1CCN(Cc2ccc(Cl)cc2)CC1 | 87.2%
Cc1nn(CC(=O)Nc2ccon2)c(C)c1Br | 40.8%
O=S(=O)(c1cccnc1)N1C[C@H]2CC[C@@H](C1)N(Cc1ccccn1)C2 | 31.7%
O=C(NC1CCCN(c2ccccc2Cl)C1)c1c[nH]nn1 (configuration not stated) | 21.1%
O=c1c(S(=O)(=O)N2CCCCC2)cccn1Cc1cccnc1 | -37.1%
O=C(COc1ccc2c(c1)CCC2)NCc1ccco1 | 33.2%
NC(=O)CN(C(=O)c1cccc(C(F)(F)F)c1)C1CCCC1 | -52.4%
Cc1cnn(CC(=O)N2CCCN(c3nc(C)cs3)CC2)c1 | 35.9%
Cc1cc(C(=O)N2CCN(c3nc4c(C)cccc4s3)CC2)no1 | 24.7%
CS(=O)(=O)NC[C@]12COC[C@H]1CN(CCc1ccccc1)C2 | 65.1%
c1cncc(OCc2noc3c2CN(Cc2ccsc2)CC3)c1 | 56.1%
CC(C)[C@H]1CN(Cc2ccccn2)C[C@@H]1NS(=O)(=O)C1CC1 | 67.5%
Cc1cccnc1CNC(=O)CC1C(=O)NCCN1CC(C)(C)C (configuration not stated) | 6.29%
O=C(NCc1ccccc1)c1nc2c(o1)CN(C(=O)c1cccnc1)C2 | 53.2%
c1ccc(CNc2ccccc2N2CCCC2)nc1 | 74.8%
COc1ccc(F)cc1C(=O)N(C)Cc1cc(C)on1 | 35.7%
Fc1ccc2[nH]c3c(c2c1)CCN1C(c2ccccn2)N2CCC31CC2 (configuration not stated) | -23.4%
CN(CCCc1cc(-c2ccccc2)no1)S(C)(=O)=O | -42.55%
Cc1cnn(C2CCCN(C(=O)CCNS(C)(=O)=O)C2)c1 (configuration not stated) | 19.2%
COc1cccc2sc(OC3CN(C(=O)C4=COCCO4)C3)nc12 | 13.3%
Cc1ccc(CN2CCC3(CC2)C(=O)N(CC(C)C)CCN3C)o1 | 39.5%
Cc1cc(C)n(CCC(=O)N2CCCC(n3nc(C)nc3C)C2)n1 (configuration not stated) | 30.2%
CCc1nc(C2CCCN2Cc2nc(C3CC3)no2)no1 (configuration not stated) | -34.9%

SMILES | INHIBITION
Fc1cccc(CN2CCC(c3noc(-c4ccncc4)n3)CC2)c1F | 28.5%
Cn1nnc2c(N3CC(C(=O)NCCC4=CCCCC4)C3)ncnc21 | -19.1%
COCCNC(=O)c1cc(C)nc(C2CCN(C)CC2)n1 | -22.5%
COc1c(CNCCNC(=O)c2cccs2)c(C)nn1C | -79.3%
Cc1ncsc1C(=O)N1CCCC1c1c(C)nn(C)c1C (configuration not stated) | 16.6%
CCS(=O)(=O)NCCN(CCO)C1CCc2ccccc21 (configuration not stated) | 29.4%
CN(Cc1c[nH]nc1-c1ccc(F)cc1F)Cc1nccn1C | 52.2%
CCSCc1ccc(C(=O)N2CCCN(CC(N)=O)CC2)cc1 | -40.5%
Cc1ccccc1-c1cncc(C2CCN(C(C)C)CC2)n1 | 32.8%
O=C(c1cncc(NCC2COc3ccccc3C2)n1)N1CCCC1 (configuration not stated) | 33.7%
CCc1nc2c(c(NC3CCC3)n1)CCN(C(=O)CO)CC2 | 53.2%
CN1CCOCC12CCN(c1nncs1)CC2 | -7.24%
Cc1nc2c(c(NCCc3nc4c(s3)CCCC4)n1)CCNCC2 | 25.8%
COCCCN1CCCC1c1noc(C2CC2)n1 (configuration not stated) | 2.97%
CNc1cc(C2CN(C(=O)c3ccccc3)CCO2)nc(C)n1 (configuration not stated) | 23.9%
CN(C(=O)c1ccco1)c1nc2c(s1)CCCC2 | -68.6%
COc1ccc(OC)c(C2CCN(C(=O)C3CCOCC3)C2)c1 (configuration not stated) | 50.1%
Cc1ccc(-c2cc(N)c(=O)n(CC(=O)NC3CCCCC3)n2)s1 | 55.2%
CC(NCc1ccsc1)c1ccc(OCc2nccn2C)cc1 (configuration not stated) | 69.5%
CCO[C@H]1CN(C)C[C@@H]1NC(=O)c1cc(C)nc2c(C)c(C)ccc12 | 35%
CCCn1nccc1NC(=O)CN1CCC[C@H]1CO | -72.2%
COc1cccc(C=CCCN2CCC(C(=O)N3CCCC3)CC2)c1 | -16.1%
Cc1ncnc(NC(CC(C)(C)C)c2cccnc2)c1C (configuration not stated) | 40.3%

SMILES | INHIBITION
O=C(O)c1cc(C=Cc2ccccc2)ncn1 | -20.2%
O=C(c1n[nH]c(=O)c2ccccc12)N1CCCC1Cn1cccn1 (configuration not stated) | 45.9%
Cc1nn(C)c(C)c1C1CCCN1C(=O)c1ccc(C(N)=O)s1 (configuration not stated) | 22.8%
CCCc1nnc(NC(C)c2ccc3c(c2)OCCO3)o1 (configuration not stated) | 53.9%
CCc1cc(O)nc(C2CCCN2C(=O)c2cc(CC)on2)n1 (configuration not stated) | 51.5%
CN1CCC(N[C@@H]2CO[C@H](CNC(=O)c3cccs3)[C@H]2O)CC1 | 17.4%
O=C(Cc1ccccc1C(F)(F)F)N1CCC2(CC1)OCCCC2O (configuration not stated) | 13.2%
CCN1CCCc2cc(-c3cncn3C(C)CN3CCOCC3)ccc21 (configuration not stated) | 27.6%
Cc1ccc(C(=O)NS(=O)(=O)Cc2ccc(F)cc2)cc1S(C)(=O)=O | 41.6%
COc1nc2c(cc1C(=O)NC(C)Cc1cnccn1)CCC2 (configuration not stated) | -40.5%
COc1ccc(CN2CCC3(CC2)CCN(c2cnn(C)c2)C3=O)cc1 | 43.9%
CCc1cc(N(C)CCCO)n2nccc2n1 | 19.4%
Cc1nc(NCc2scnc2-c2ccccc2)cc(C2CCNCC2)n1 | 24.3%
CC(C)c1nnc2ccc(N3CCC(C(=O)NC4CC4)CC3)nn12 | -18.9%
CC1CN(c2ccc(C#N)cn2)CCN1c1ccc2nncn2n1 (configuration not stated) | -9.69%
CC1(C(=O)N2CCN(C3CCCC3)CC2)CNCCO1 (configuration not stated) | -21.4%
CCN(C)c1ncnc2c1CCN(CC1CCOC1)CC2 (configuration not stated) | 55.5%
CCn1ncc2[nH]c(-c3ccc(OC)c(COC)c3)nc21 | -45.8%
Cc1ccc2c(n1)N(CCn1cccn1)CCN(S(C)(=O)=O)C2 | -73.5%
Cn1cnnc1S(=O)(=O)C1CCN(S(=O)(=O)c2ccc(F)c(Cl)c2)CC1 | 81.9%
